Measurements taken from PubChem BioAssay (EPA / NIEHS).
Inconclusive results are not listed. Calls of active or inactive are those of the source. Rule for the calls, unless noted: active = hit-call score of the fitted dose curve at least 0.9, where 1 is the maximum; inconclusive = response in the unintended direction; inactive = score below 0.9.

Legend:
[1] = ATG_TCF_b_cat_CIS: Attagene CIS-FACTORIAL HepG2 Assay for human T-Cell-Factor with beta-catenin (TCF/b-cat) (AID 2282965; active = hit-call score of the fitted dose curve at least 0.9, where 1 is the maximum; inactive = score below 0.9); details: HepG2 TCF/beta-catenin cis-reporter transcription, actives raise or lower the signal
Outline: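 HepG2 cells transiently transfected with cis-promoter-driven multiplexed reporter units; reporter mRNA measured 24 h after dosing by RT-PCR, FAM labelling, HpaI digestion and capillary electrophoresis. Bidirectional fitting relative to DMSO baseline.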

[2] = ATG_TAL_CIS: Attagene CIS-FACTORIAL HepG2 Assay for human TAL Basal Promoter (AID 2282966; active = hit-call score of the fitted dose curve at least 0.9, where 1 is the maximum; inactive = score below 0.9;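 note: background control endpoint measuring basal TAL promoter reporter mRNA not a specific factor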); details: HepG2 Attagene cis-factorial TAL promoter reporter; actives raise or lower the signal
Outline: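 Endogenous transcription-factor activity is sensed in HepG2 cells through transfected cis-promoter reporter constructs. After 24 h dosing, reporter transcripts are quantified by RT-PCR and capillary electrophoresis. Gain or loss of signal is fitted relative to DMSO.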

[3] = ATG_TGFb_CIS: Attagene CIS-FACTORIAL HepG2 Assay for human Transforming Growth Factor (TGF) (AID 2282967; active = hit-call score of the fitted dose curve at least 0.9, where 1 is the maximum; inactive = score below 0.9); details: HepG2 Attagene CIS TGFb reporter, mRNA transcription; actives raise or lower the signal
Outline: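 Endogenous TGFB1-linked transcription factor activity read as reporter mRNA via RT-PCR and capillary electrophoresis, 24 h after dosing transiently transfected HepG2 cells. Gain or loss of signal fitted relative to DMSO.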

[4] = molecular target: Nuclear receptor subfamily 1 group I member 3 (Homo sapiens) (UniProt Q14994); experiment: ATG_CAR_TRANS: Attagene TRANS-FACTORIAL HepG2 Assay for human Constitutive Androstane Receptor (CAR) (AID 2282969); details: HepG2 Attagene TRANS-FACTORIAL CAR reporter;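 note: activators raise reporter mRNA above DMSO so AC50 marks induction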
Outline: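 Transiently transfected HepG2, multiplex TRANS reporters (CAR-Gal4 chimera driving GAL4-UAS reporter). 24 h dosing. Readout: reporter transcript by RT-PCR + capillary electrophoresis, fluorescence intensity; positive direction vs DMSO.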

[5] = molecular target: Estrogen receptor (Homo sapiens) (UniProt P03372); experiment: ATG_ERa_TRANS: Attagene TRANS-FACTORIAL HepG2 Assay for human Estrogen Receptor alpha (ERa) (AID 2282970); details: HepG2 Attagene TRANS ERa GAL4 reporter, mRNA
Outline: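 Transfected HepG2 cells carrying GAL4-UAS-driven reporter units were dosed for 24 hours. Total RNA was reverse-transcribed, reporter sequences PCR-amplified, FAM-labelled, HpaI-digested and resolved by capillary electrophoresis. Increases over DMSO control defined activity.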

[6] = molecular target: X-box-binding protein 1 (Homo sapiens) (UniProt P17861); experiment: ATG_Xbp1_CIS: Attagene CIS-FACTORIAL HepG2 Assay for human X-box Binding Protein 1 (XBP1) (AID 2282972; active = hit-call score of the fitted dose curve at least 0.9, where 1 is the maximum; inactive = score below 0.9); details: HepG2 XBP1 cis-element reporter, Attagene multiplex; actives raise or lower the signal
Outline: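 Reporter transcripts were quantified by RT-PCR with fluorescent primer extension and capillary electrophoresis after 24 h chemical exposure. Cells: transiently transfected HepG2 carrying cis-regulated reporter constructs; data fitted bidirectionally relative to DMSO.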

[7] = ATG_M_19_TRANS: Attagene TRANS-FACTORIAL HepG2 Assay for M19 Transcription Factor (Internal Marker) (AID 2282974); details: HepG2 Attagene TRANS-FACTORIAL M19 internal marker reporter
Outline: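 Measured here: internal-marker reporter transcript from HepG2 cells transfected with MRTUs, harvested at 24 h. cDNA PCR products were 6-FAM labelled by primer extension, cut with HpaI for 2 h at 37 C, and resolved by CE.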

[8] = molecular target: Glucocorticoid receptor (Homo sapiens) (UniProt P04150); experiment: ATG_GR_TRANS: Attagene TRANS-FACTORIAL HepG2 Assay for human Glucocorticoid Receptor (GR) (AID 2282978); details: HepG2 Attagene TRANS GR reporter, mRNA transcription;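 note: activators score as hits since higher reporter transcript over DMSO is fitted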
Outline: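 Measurement of GAL4-UAS-driven reporter mRNA in human HepG2 liver cells 24 h post-dosing, using RT-PCR with fluorescent labelling and capillary electrophoresis; the transfected constructs report exogenous NR-GAL4 chimera activity, fitted upward against DMSO.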

[9] = molecular target: Oxysterols receptor LXR-alpha (Homo sapiens) (UniProt Q13133); experiment: ATG_LXRa_TRANS: Attagene TRANS-FACTORIAL HepG2 Assay for human Liver X Receptor alpha (LXRa) (AID 2282980); details: HepG2 Attagene TRANS reporter, LXRa transactivation
Outline: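 Transient HepG2 transfectants, 24 h dosing, RT-PCR/CE mRNA reporter quantitation; gain-of-signal vs DMSO.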

[10] = molecular target: Oxysterols receptor LXR-beta (Homo sapiens) (UniProt P55055); experiment: ATG_LXRb_TRANS: Attagene TRANS-FACTORIAL HepG2 Assay for human Liver X Receptor beta (LXRb) (AID 2282981); details: HepG2 Attagene TRANS GAL4-LXRb reporter, mRNA
Outline: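 Readout: fluorescent reporter mRNA fragments resolved by capillary electrophoresis after RT-PCR. System: transiently transfected human HepG2, exogenous LXRb-Gal4 chimera driving GAL4-UAS reporter, 24 h dosing. Activity fitted upward against DMSO baseline.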

[11] = molecular target: Transcriptional activator Myb (Homo sapiens) (UniProt P10242); experiment: ATG_Myb_CIS: Attagene CIS-FACTORIAL HepG2 Assay for human Myeloblastosis (Myb) Proto-Oncogene Transcription Factor (AID 2282986; active = hit-call score of the fitted dose curve at least 0.9, where 1 is the maximum; inactive = score below 0.9); details: HepG2 Attagene CIS-FACTORIAL Myb reporter transcription; actives raise or lower the signal
Outline: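 Fluorescence signals from capillary electrophoresis of RT-PCR-amplified reporter cDNA give the read-out. Cells: HepG2 transfected with multiple cis-regulated reporter units. Exposure lasts 24 hours; DMSO defines baseline for gain or loss of signal.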

[12] = ATG_GAL4_TRANS: Attagene TRANS-FACTORIAL HepG2 Assay for GAL4 (Internal Marker) (AID 2282976); details: HepG2 Attagene TRANS GAL4 internal marker reporter
Outline: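 Fluorescence from capillary electrophoresis of labelled RT-PCR products quantifies reporter mRNA induction after 24 h dosing of HepG2 cells carrying transfected GAL4-UAS reporter transcription units. Vehicle DMSO serves as baseline.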

[13] = molecular target: Bile acid receptor (Homo sapiens) (UniProt Q96RI1); experiment: ATG_FXR_TRANS: Attagene TRANS-FACTORIAL HepG2 Assay for Farnesoid X Receptor (FXR) (AID 2282979); details: HepG2 Attagene TRANS FXR-GAL4 reporter transcription;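 note: hits raise reporter mRNA above DMSO so AC50 marks FXR activation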
Outline: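 Chimeric FXR-GAL4 activity in transiently transfected human HepG2 liver cells is scored as induction of reporter mRNA after 24 h of dosing. Detection uses RT-PCR with fluorescent labelling and capillary electrophoresis, with DMSO serving as baseline.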

[14] = ATG_M_06_TRANS: Attagene TRANS-FACTORIAL HepG2 Assay for M06 Transcription Factor (Internal Marker) (AID 2282983); details: HepG2 Attagene TRANS M06 internal marker reporter
Outline: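 Human liver HepG2 cells bearing transiently transfected chimeric NR-GAL4 reporter units were treated with chemicals for 24 h. Total RNA was reverse-transcribed, reporter sequences amplified and labelled, then quantified by capillary electrophoresis. Activity was fitted upward relative to DMSO.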

[15] = molecular target: Nuclear receptor subfamily 4 group A member 2 (Homo sapiens) (UniProt P43354); experiment: ATG_NURR1_TRANS: Attagene TRANS-FACTORIAL HepG2 Assay for human Nuclear Receptor Related Protein 1 (NURR1) (AID 2282985); details: HepG2 Attagene TRANS reporter, mRNA readout
Outline: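 Read-out: reporter mRNA induction by RT-PCR plus capillary electrophoresis with fluorescence detection, after 24 h dosing of transfected HepG2 cells. Exogenous NR-Gal4 chimera activity drives GAL4-UAS reporter; activity fitted upward versus DMSO.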

[16] = molecular target: Hepatocyte nuclear factor 4-alpha (Homo sapiens) (UniProt P41235); experiment: ATG_HNF4a_TRANS: Attagene TRANS-FACTORIAL HepG2 Assay for human Hepatocyte Nuclear Factor 4 alpha (HNF4a) (AID 2282982); details: HepG2 HNF4a transactivation reporter, mRNA readout
Outline: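 Transient MRTU transfection of HepG2, 24 h dosing. Readout: reporter mRNA via RT-PCR + capillary electrophoresis, fluorescence; activity fit upward relative to DMSO control.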

[17] = ATG_M_32_TRANS: Attagene TRANS-FACTORIAL HepG2 Assay for M32 Transcription Factor (Internal Marker) (AID 2282984); details: HepG2 Attagene TRANS M32 internal marker reporter;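 note: transcript level of a background control reporter unit measured by RT-PCR and capillary electrophoresis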
Outline: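 Read-out: fluorescent reporter cDNA fragments resolved by capillary electrophoresis after RT-PCR of total RNA. Transfected HepG2 cells were exposed to chemical for 24 h. Activity scored in the positive direction relative to DMSO.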

[18] = molecular target: Estrogen-related receptor gamma (Homo sapiens) (UniProt P62508); experiment: ATG_ERRg_TRANS: Attagene TRANS-FACTORIAL HepG2 Assay for human Estrogen-Related Receptor gamma (ERRg) (AID 2282977); details: HepG2 Attagene TRANS reporter, ERRg transactivation;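 note: hits increase reporter signal over DMSO so potencies reflect activators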
Outline: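 Exogenous NR-Gal4 chimera activity was assessed in HepG2 cells bearing transfected GAL4-UAS reporters. After 24 h dosing, total RNA underwent RT-PCR, fluorescent primer extension and HpaI digestion before capillary electrophoresis, with gain of signal scored against DMSO.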

[19] = molecular target: Steroid hormone receptor ERR1 (Homo sapiens) (UniProt P11474); experiment: ATG_ERRa_TRANS: Attagene TRANS-FACTORIAL HepG2 Assay for human Estrogen-Related Receptor alpha (ERRa) (AID 2282971); details: HepG2 Attagene TRANS reporter, ERRa transactivation
Outline: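 HepG2 cells were transiently transfected with multiple GAL4-UAS reporter units, then dosed with compound for 24 h. Total RNA was reverse-transcribed, reporter cDNA PCR-amplified and fluorescently labelled, and fragments resolved by capillary electrophoresis; induction was compared with DMSO.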

Measured: AC50

Estrogen-related receptor gamma (Homo sapiens), sequence (P62508 whole entry, looked up, the tested form may be a part): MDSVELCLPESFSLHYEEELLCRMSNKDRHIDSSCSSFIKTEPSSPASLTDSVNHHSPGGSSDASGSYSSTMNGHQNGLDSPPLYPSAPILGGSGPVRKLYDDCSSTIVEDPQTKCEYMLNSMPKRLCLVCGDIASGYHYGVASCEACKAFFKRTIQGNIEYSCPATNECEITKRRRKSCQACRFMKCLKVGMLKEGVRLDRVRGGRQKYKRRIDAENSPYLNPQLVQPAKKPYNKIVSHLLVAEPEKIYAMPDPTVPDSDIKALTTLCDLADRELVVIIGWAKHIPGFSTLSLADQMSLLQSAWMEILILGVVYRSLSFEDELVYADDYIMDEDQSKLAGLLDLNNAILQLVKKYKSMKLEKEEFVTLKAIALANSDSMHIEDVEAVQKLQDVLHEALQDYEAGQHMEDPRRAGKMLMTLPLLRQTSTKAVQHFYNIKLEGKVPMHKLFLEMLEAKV
Nuclear receptor subfamily 4 group A member 2 (Homo sapiens), sequence (P43354 whole entry, looked up, the tested form may be a part): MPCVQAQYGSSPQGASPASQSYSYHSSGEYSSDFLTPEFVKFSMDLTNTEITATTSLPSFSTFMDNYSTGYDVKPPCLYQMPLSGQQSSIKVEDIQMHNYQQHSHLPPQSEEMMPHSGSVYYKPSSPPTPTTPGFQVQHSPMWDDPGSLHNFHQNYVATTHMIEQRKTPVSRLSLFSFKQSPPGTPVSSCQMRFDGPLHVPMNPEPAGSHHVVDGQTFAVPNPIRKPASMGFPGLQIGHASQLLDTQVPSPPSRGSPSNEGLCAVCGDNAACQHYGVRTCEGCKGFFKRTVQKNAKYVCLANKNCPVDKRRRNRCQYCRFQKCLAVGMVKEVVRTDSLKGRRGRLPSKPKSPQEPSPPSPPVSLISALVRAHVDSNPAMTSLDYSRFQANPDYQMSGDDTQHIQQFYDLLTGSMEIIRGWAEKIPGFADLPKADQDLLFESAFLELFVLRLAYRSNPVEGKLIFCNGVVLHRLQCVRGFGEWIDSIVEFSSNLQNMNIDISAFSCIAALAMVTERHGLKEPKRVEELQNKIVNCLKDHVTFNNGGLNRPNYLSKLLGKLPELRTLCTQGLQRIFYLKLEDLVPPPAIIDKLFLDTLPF
Oxysterols receptor LXR-beta (Homo sapiens), sequence (P55055 whole entry, looked up, the tested form may be a part): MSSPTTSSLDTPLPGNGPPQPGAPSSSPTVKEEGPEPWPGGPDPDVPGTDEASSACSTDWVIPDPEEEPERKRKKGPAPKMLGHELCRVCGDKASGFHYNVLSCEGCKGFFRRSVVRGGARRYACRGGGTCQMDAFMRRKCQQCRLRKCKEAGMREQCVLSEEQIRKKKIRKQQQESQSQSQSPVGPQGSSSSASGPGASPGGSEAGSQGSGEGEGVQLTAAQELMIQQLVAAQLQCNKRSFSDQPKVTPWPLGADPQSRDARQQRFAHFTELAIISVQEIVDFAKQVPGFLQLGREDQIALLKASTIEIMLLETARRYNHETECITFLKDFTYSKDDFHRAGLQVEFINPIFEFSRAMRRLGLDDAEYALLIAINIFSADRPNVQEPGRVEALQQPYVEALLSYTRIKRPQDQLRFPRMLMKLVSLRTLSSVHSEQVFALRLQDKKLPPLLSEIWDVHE
Transcriptional activator Myb (Homo sapiens), sequence (P10242 whole entry, looked up): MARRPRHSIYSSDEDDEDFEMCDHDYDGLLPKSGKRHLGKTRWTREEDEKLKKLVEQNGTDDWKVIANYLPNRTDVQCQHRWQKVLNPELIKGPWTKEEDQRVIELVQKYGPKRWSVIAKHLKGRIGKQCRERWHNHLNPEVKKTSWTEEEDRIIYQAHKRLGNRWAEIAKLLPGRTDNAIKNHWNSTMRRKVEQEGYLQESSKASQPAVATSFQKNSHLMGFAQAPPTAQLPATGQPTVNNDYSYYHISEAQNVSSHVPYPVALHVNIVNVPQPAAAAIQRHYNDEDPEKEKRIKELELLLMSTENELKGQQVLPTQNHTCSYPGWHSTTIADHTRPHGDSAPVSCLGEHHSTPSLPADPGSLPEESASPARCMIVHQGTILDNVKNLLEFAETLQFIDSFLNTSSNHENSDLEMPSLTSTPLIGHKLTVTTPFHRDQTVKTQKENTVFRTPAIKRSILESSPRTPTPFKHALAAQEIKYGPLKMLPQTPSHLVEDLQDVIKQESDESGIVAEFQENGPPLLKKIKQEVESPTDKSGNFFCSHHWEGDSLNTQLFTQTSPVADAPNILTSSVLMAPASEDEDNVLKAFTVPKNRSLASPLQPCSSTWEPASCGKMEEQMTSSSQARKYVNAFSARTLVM
Bile acid receptor (Homo sapiens), sequence (Q96RI1 whole entry, looked up, the tested form may be a part): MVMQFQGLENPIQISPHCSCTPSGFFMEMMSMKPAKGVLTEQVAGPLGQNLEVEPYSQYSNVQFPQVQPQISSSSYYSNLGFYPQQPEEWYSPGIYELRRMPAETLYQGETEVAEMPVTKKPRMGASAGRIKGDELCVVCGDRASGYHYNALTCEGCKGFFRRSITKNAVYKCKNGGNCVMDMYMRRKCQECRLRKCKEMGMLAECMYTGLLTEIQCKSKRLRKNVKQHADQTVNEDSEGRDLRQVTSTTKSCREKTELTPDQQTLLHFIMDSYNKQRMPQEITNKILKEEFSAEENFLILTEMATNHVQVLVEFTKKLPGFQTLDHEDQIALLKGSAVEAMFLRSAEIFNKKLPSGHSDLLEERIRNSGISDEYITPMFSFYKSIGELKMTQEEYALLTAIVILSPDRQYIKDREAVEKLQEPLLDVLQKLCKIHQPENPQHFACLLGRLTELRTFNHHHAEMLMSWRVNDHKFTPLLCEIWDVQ
Estrogen receptor (Homo sapiens), sequence (P03372 whole entry, looked up, the tested form may be a part): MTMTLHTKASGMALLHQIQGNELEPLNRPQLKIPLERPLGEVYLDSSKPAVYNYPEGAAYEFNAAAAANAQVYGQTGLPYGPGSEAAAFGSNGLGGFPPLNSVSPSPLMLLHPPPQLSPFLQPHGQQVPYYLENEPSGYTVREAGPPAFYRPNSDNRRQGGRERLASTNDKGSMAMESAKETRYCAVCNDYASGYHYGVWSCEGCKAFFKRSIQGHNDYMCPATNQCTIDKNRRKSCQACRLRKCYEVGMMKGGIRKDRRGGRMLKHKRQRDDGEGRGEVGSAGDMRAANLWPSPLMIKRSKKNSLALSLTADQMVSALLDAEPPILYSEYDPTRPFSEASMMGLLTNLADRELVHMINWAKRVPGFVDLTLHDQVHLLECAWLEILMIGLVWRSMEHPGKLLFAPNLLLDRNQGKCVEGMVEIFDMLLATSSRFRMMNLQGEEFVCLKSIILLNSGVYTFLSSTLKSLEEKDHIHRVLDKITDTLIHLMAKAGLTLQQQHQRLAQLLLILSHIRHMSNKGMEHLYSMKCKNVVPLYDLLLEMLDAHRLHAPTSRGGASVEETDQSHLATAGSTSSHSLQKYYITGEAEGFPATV
Steroid hormone receptor ERR1 (Homo sapiens), sequence (P11474 whole entry, looked up, the tested form may be a part): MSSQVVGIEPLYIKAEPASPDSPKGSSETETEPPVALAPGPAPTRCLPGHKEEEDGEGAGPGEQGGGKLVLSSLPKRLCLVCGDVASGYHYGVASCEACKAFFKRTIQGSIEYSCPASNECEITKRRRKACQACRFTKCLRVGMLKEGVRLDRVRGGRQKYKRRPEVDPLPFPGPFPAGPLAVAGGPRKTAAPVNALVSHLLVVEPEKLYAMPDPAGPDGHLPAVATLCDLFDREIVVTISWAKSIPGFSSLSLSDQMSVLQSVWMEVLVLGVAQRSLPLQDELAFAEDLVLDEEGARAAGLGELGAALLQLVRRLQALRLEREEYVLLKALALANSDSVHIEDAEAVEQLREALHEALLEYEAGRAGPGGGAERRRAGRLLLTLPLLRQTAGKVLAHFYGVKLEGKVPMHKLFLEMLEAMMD
Nuclear receptor subfamily 1 group I member 3 (Homo sapiens), sequence (Q14994 whole entry, looked up, the tested form may be a part): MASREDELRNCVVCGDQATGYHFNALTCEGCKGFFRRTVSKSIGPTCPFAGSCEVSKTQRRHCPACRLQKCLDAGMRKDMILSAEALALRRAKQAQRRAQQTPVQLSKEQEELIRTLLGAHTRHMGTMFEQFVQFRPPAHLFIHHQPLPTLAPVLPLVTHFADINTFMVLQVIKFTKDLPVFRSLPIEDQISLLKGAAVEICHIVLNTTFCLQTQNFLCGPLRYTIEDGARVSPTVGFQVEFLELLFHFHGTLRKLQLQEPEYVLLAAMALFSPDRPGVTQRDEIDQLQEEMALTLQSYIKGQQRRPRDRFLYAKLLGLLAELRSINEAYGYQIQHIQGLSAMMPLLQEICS
Hepatocyte nuclear factor 4-alpha (Homo sapiens), sequence (P41235 whole entry, looked up): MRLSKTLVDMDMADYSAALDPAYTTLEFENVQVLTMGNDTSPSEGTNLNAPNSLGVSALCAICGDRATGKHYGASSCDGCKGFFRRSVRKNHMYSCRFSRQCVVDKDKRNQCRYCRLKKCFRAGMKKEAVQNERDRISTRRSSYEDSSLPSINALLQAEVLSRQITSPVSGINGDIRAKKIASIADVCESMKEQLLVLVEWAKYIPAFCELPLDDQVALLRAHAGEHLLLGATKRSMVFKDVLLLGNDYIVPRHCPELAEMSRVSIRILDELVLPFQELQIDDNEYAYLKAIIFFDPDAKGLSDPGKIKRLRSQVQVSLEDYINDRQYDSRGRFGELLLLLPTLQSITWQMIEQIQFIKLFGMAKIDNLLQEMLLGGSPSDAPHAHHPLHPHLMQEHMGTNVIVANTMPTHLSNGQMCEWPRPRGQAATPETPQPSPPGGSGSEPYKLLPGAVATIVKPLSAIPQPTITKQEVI
X-box-binding protein 1 (Homo sapiens), sequence (P17861 whole entry, looked up): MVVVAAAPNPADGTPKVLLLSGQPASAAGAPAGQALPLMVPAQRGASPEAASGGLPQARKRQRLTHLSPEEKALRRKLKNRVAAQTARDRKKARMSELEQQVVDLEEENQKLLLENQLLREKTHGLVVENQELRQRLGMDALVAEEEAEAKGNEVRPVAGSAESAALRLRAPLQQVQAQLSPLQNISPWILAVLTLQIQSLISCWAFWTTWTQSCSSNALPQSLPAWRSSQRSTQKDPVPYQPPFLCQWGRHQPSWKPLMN

CCCC1CCCC(=O)O1 (configuration not stated)
not listed: [12] | [13] | [14] | [15] | [16] | [17] | [18] | [19]
inactive: all other assays above

CC1=C(O)C(=O)C(C)O1 (configuration not stated)
not listed: [4] | [7] | [8] | [9] | [16] | [17] | [18] | [19]
inactive: all other assays above

CC(C)[N+](C)(CCOC(=O)C1c2ccccc2Oc2ccccc21)C(C)C
inactive: [1] | [2] | [3] | [5] | [6] | [7] | [12] | [8] | [13] | [10]

CCC(C)C(=O)OCCc1ccccc1 (configuration not stated)
inactive: [1] | [2] | [3] | [5] | [6] | [13] | [10] | [16] | [14]

O=C(Oc1ccccc1)c1ccccc1O
not listed: [7] | [8] | [9] | [13] | [16] | [17] | [18] | [19]
inactive: all other assays above

CC(C)CCCCCOC(=O)CS
not listed: [5] | [7] | [9] | [10] | [13] | [17] | [18] | [19]
inactive: all other assays above

CC1(C)CCC[C@]2(C)[C@H]3CC(=O)O[C@]3(C)CC[C@@H]12
active: [5] 2.7 µM
not listed: [4] | [12] | [14] | [15] | [16] | [18] | [19]
inactive: all other assays above

Cc1ccc2c(c1)CCCN2
not listed: [7] | [8] | [10] | [12] | [13] | [18] | [19]
inactive: all other assays above

[Cl][Eu]([Cl])[Cl]
inactive: [1] | [2] | [3] | [6] | [8] | [13] | [14] | [11]
active: [5] 36.6 µM

CC(C)c1ccc(O)c(C(C)C)c1
active: [5] 33.4 µM
inactive: [1] | [2] | [3] | [4] | [6] | [9] | [14] | [17] | [15] | [11]

N=C1C=CC(=C(c2ccc(N)cc2)c2ccc(N)cc2)C=C1
active: [1] 26.5 µM | [6] 25.3 µM | [16] 129 µM | [11] 24.9 µM
not listed: [4] | [8] | [9] | [10] | [13] | [19]
inactive: all other assays above

O=C(O[C@@H]1Cc2c(O)cc(O)cc2O[C@@H]1c1cc(O)c(O)c(O)c1)c1cc(O)c(O)c(O)c1
active: [1] 36 µM
inactive: [2] | [3] | [5] | [6] | [12] | [9] | [10] | [17] | [15] | [11]

COC(=O)CC(C)CCC=C(C)C (configuration not stated)
not listed: [4] | [7] | [8] | [14] | [15]
inactive: all other assays above

O=C(Cl)c1c(Cl)c(Cl)c(C(=O)Cl)c(Cl)c1Cl
active: [3] 0.74 µM
not listed: [4] | [7] | [8] | [10] | [17]
inactive: all other assays above

Cc1noc(NS(=O)(=O)c2ccc(N)cc2)c1C
not listed: [4] | [7] | [8] | [10] | [12] | [17] | [18] | [19]
inactive: all other assays above

CCCCC1CCC(=O)O1 (configuration not stated)
not listed: [12] | [13] | [18]
inactive: all other assays above

CCCCNS(=O)(=O)c1ccc(C)cc1
not listed: [4] | [8] | [12] | [13] | [16] | [17] | [18] | [19]
inactive: all other assays above

Nc1ccc(O)c([N+](=O)[O-])c1
not listed: [4] | [7] | [8] | [12] | [13] | [14] | [15] | [17]
inactive: all other assays above

O=C1CCCCCCCCCCC1
active: [5] 21.2 µM
not listed: [7] | [12] | [13] | [16] | [18] | [19]
inactive: all other assays above

CCc1cccc(C)c1N(C(=O)CS(=O)(=O)O)C(C)COC (configuration not stated)
active: [5] 56.2 µM
not listed: [4] | [7] | [10] | [18] | [19]
inactive: all other assays above

CC(C)(C)C1CCC(=O)CC1
not listed: [4] | [7] | [14] | [15] | [16] | [18]
inactive: all other assays above

O=C(Oc1ccccc1)c1ccccc1C(=O)Oc1ccccc1
active: [1] 51.4 µM
inactive: [2] | [3] | [5] | [6] | [12] | [16] | [17] | [11]
